From PubChem BioAssay AID2100 (National Center for Advancing Translational Sciences (NCATS), 2009)
The campaign covered roughly 300,000 compounds. About 1,200 (0.4%) were called active. Inconclusive results (about 3%) are left out. Calls follow the shape of the dose curve; as a rule, active = well fitted inhibition curve with a large enough effect; inconclusive = small, poorly fitted or top-dose-only effect, or another doubt; inactive = no such curve, though single readings can be large or run the other way. This excerpt belongs to a sample that is enriched for actives.

Target: Lysosomal alpha-glucosidase (Homo sapiens) (UniProt P10253)
Assay: qHTS Assay for Inhibitors and Activators of Human alpha-Glucosidase Cleavage of Glycogen;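 also: the screen sought inhibitors and activators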
Conditions: recombinant GAA, glycogen substrate, Amplex Red glucose oxidase fluorescence; series mostly up to 76.3 µM
Procedure, shortened: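 Natural-substrate format: glycogen cleavage by 4 nM human enzyme, glucose read by Amplex Red coupling (Ex 573, Em 610 nm). Normalized to enzyme and no-enzyme controls.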
Potency is read from the fitted curve at half-maximal effect.

Potency, inactive:
CCCCN1C(=O)c2[nH]nc(-c3ccccc3O)c2C1c1cccc(OCc2ccccc2)c1 (stereo unspecified)
COc1ccc(C)cc1Nc1nc(-c2c(C)[nH]c3ccccc23)cs1
CCOC(=O)COc1cc(O)c2c(=O)cc(-c3ccccc3)oc2c1
O=[N+]([O-])c1cc(-c2nc(-c3ccccc3)no2)ccc1NCc1ccco1
O=S(=O)(c1ccc(Cl)cc1)c1nnn2c1nc(NC1CCCC1)c1sccc12
CCOc1ccc(N(CC)S(=O)(=O)N2CCCC(C(=O)NCc3ccc(Cl)cc3)C2)cc1 (stereo unspecified)
COc1ccc(C(=O)NN(C)c2nc(-c3ccccc3)cc(C)c2S(C)(=O)=O)cc1
Cn1sc(NC(=O)c2ccccc2)nc1=O
COc1cc(OC)cc(C(=O)Nc2cc3nn(-c4ccccc4)nc3cc2Cl)c1
COc1ccc(Cl)cc1NC(=O)CSc1nc(-c2cccs2)cc(C(F)(F)F)n1
CCN(CC)c1ccc([N+](=O)[O-])cc1C(=O)O
CCc1ccc(NC(=O)CCS(=O)(=O)c2cc3c(cc2Cl)NC(=O)CO3)cc1
COc1cccc(NC(=O)N(Cc2cn(C)c3ccccc23)C2CCCCCC2)c1
Cc1ccc(S(=O)(=O)CC(=O)Nc2c(C)n(C)n(-c3ccccc3)c2=O)cc1
COc1cc(Cl)c(NC(=O)CC(C)S(=O)(=O)c2cc3c(cc2C)NC(=O)CO3)c(OC)c1 (stereo unspecified)
CCN(CC)S(=O)(=O)c1cc([N+](=O)[O-])ccc1N=Nc1c(O)n(C)c2ccccc12
CC(NC(=O)CCc1cn(Cc2ccccc2Cl)c2ccccc12)c1ccccc1 (stereo unspecified)
CCOc1ccc(-n2c(O)c(/C=N/Nc3nc(C)cc(C)n3)c3ccccc3c2=O)cc1
CCOc1ccc(-n2c(O)c(/C=N/c3ccnn3Cc3ccncc3)c3ccccc3c2=O)cc1
O=C(O)c1ccccc1C(=O)Nc1ccccc1[N+](=O)[O-]
O=[N+]([O-])c1ccc(O)c(/C=N/Nc2ccccc2[N+](=O)[O-])c1
CC1=Nc2cc(C(=O)N3CCC(C)CC3)ccc2Sc2ccc(Cl)cc21
Cc1ccc(Nc2nnc(SCc3ccccc3)s2)cc1
Cc1csc(NC(=O)Nc2ccccc2[N+](=O)[O-])n1
COc1cc(SC)ccc1C(=O)Nc1nc(C)cs1
COc1ccc(CNC(=O)COCc2cc(-c3cccs3)on2)cc1OC
O=C(Nc1ccccc1-c1nc2ccccc2[nH]c1=O)c1cccs1
CCOc1ccc(N/C=C/C(=O)c2cc(OC)c(OC)c(OC)c2)cc1
O=C(Nc1ccc2nc(SCCOc3ccccc3)sc2c1)c1ccco1
Cc1ccc(CSc2nc3cccnc3n2Cc2ccc(C(=O)NC3CC3)cc2)cc1
C/C(=N\Nc1nc(Nc2ccccc2)nc(N2CCOCC2)n1)c1cccs1
COc1cc2ccccc2cc1C(=O)Nc1ccc(N2CCOCC2)cc1
O=C(CSc1nc(-c2cccc(F)c2)[nH]c1-c1ccccc1)Nc1ccc2c(c1)OCO2
CC(=O)Oc1cccc(N2C(=O)C3CC=C(Cl)CC3C2=O)c1 (stereo unspecified)
Cc1ccc(NC(=O)Nc2ccccc2)c(Br)c1
C=CCNc1scc(-c2ccccc2)[n+]1CC=C
CCOc1ccc(C2CC(=O)c3c([nH]c(C(=O)OCc4ccccc4)c3C)C2)cc1 (stereo unspecified)
CCN(C(=O)CSc1nnc(C)n2c1cc1occc12)c1ccccc1
Cc1ccsc1CN(C(=O)c1oc2ccc(Br)cc2c1C)C1CCS(=O)(=O)C1 (stereo unspecified)
O=[N+]([O-])c1ccc(N/N=C/c2ccccc2)cc1
Cc1cc(C)n2nc(C(=O)N3CCN(Cc4ccc5c(c4)OCO5)CC3)nc2n1
Cc1cc(C)n2nc(C(=O)NC(C)(C)C)nc2n1
CCOC(=O)c1oc2ccc(S(=O)(=O)n3nc(-c4ccccc4OC)cc3N)cc2c1C
CC1CCN(c2nc3ccc(C(=O)N4CCN(c5ccccc5)CC4)cc3s2)CC1
Cc1[nH]n(-c2cccc(Cl)c2)c(=O)c1/C=N/n1c(C)nc2ccccc2c1=O
O=c1c2ccccc2ncn1/N=C/c1ccccc1
Cc1c(NS(=O)(=O)c2ccc(Cl)cc2)c(=O)n(-c2ccccc2)n1C
O=C(CSC1=Nc2ccccc2C2=NC(CC(=O)NCc3ccco3)C(=O)N12)NCc1ccco1 (stereo unspecified)
CC(=O)c1c(C)n(S(=O)(=O)c2ccc(Cl)cc2)c2ccc(NS(=O)(=O)c3ccc(Cl)cc3)cc12
O=C(Cc1c(Cl)cccc1Cl)NC1CC1

Potency, active:
O=C(O)/C=C/C(=O)NNc1ccc([N+](=O)[O-])cc1 14 µM
Nc1ccc(-c2sc(N)nc2-c2ccccc2)cc1 14 µM
COc1c(O)cc2oc(-c3ccc(O)c(O)c3)cc(=O)c2c1O 10 µM
C/C(=N\O)C1(C)N(O)C(C)(C)C(c2ccc(Br)cc2)=[N+]1[O-] (stereo unspecified) 6.26 µM
O=C(NNS(=O)(=O)c1ccccc1C(F)(F)F)c1cc2ncc(C(F)(F)F)cc2s1 28.2 µM
CCCc1nc2ccccc2c(=O)n1/N=C/c1ccc(O)c(O)c1 11.2 µM
CCOC(=O)c1c(/N=C/c2cc(C)ccc2O)sc2c1CCC2 10 µM
COc1ccc2c(c1)C(C)=CC(C)(C)N2C(=O)Nc1ccccc1 35.5 µM
CCN(CC)S(=O)(=O)c1cc([N+](=O)[O-])ccc1NNC(=O)Nc1ccccc1 28.2 µM
C=CCNC(=S)NNc1ncnc2sc3c(c12)CC(C)(C)OC3 11.2 µM
O=C(CCl)NNc1cccc(Cl)n1 20 µM
